From PubChem BioAssay (EPA / NIEHS)
“And” between values parts separate entries of the source, which are not always exact repeats. Identical values can stand only once. Records with an inconclusive call do not appear. More than one record can exist for a structure, and the calls need not agree. The source made the active and inactive calls. Rule for the calls, unless noted: active = hit-call score of the fitted dose curve at least 0.9, where 1 is the maximum; inactive = score below 0.9.

Columns and labels:
[1] = target: Oxysterols receptor LXR-alpha (Homo sapiens) (UniProt Q13133); assay: ATG_LXRa_TRANS: Attagene TRANS-FACTORIAL HepG2 Assay for human Liver X Receptor alpha (LXRa) (AID 2282980; active = hit-call score of the fitted dose curve at least 0.9, where 1 is the maximum); conditions: HepG2 Attagene TRANS reporter, LXRa transactivation
Method in brief: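 In this multiplexed TRANS system, compounds act on HepG2 cells carrying GAL4-UAS reporter units and a receptor-GAL4 fusion for 24 h. Induced reporter RNA is amplified, fluorescently labelled and sized by capillary electrophoresis, with DMSO as baseline.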

[2] = target: Oxysterols receptor LXR-beta (Homo sapiens) (UniProt P55055); assay: ATG_LXRb_TRANS: Attagene TRANS-FACTORIAL HepG2 Assay for human Liver X Receptor beta (LXRb) (AID 2282981; active = hit-call score of the fitted dose curve at least 0.9, where 1 is the maximum); conditions: HepG2 Attagene TRANS GAL4-LXRb reporter, mRNA
Method in brief: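 Cells: HepG2, transiently transfected with GAL4-UAS reporter units plus LXRb-Gal4 fusion. Treatment: 24 h. Detection: reporter mRNA by RT-PCR, 6-FAM labelling, HpaI digestion, capillary electrophoresis.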

[3] = ATG_M_06_TRANS: Attagene TRANS-FACTORIAL HepG2 Assay for M06 Transcription Factor (Internal Marker) (AID 2282983; active = hit-call score of the fitted dose curve at least 0.9, where 1 is the maximum;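 note: reporter transcript level by RT-PCR then capillary electrophoresis fluorescence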); conditions: HepG2 Attagene TRANS M06 internal marker reporter
Method in brief: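 Internal-marker background readout from a multiplexed TRANS reporter system in HepG2; 24 h dosing; mRNA induction quantified by RT-PCR plus capillary electrophoresis fluorescence; DMSO as negative control and baseline.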

[4] = ATG_M_32_TRANS: Attagene TRANS-FACTORIAL HepG2 Assay for M32 Transcription Factor (Internal Marker) (AID 2282984; active = hit-call score of the fitted dose curve at least 0.9, where 1 is the maximum;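 note: transcript level of a background control reporter unit measured by RT-PCR and capillary electrophoresis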); conditions: HepG2 Attagene TRANS M32 internal marker reporter
Method in brief: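 Using transiently transfected HepG2 cells exposed to test chemicals for 24 h, reporter transcripts are converted to labelled cDNA fragments and quantified by capillary electrophoresis. DMSO defines the activity baseline.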

[5] = target: Transcriptional activator Myb (Homo sapiens) (UniProt P10242); assay: ATG_Myb_CIS: Attagene CIS-FACTORIAL HepG2 Assay for human Myeloblastosis (Myb) Proto-Oncogene Transcription Factor (AID 2282986); conditions: HepG2 Attagene CIS-FACTORIAL Myb reporter transcription; actives raise or lower the signal
Method in brief: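 In this HepG2 transient-transfection format, cis-regulated reporter mRNA is quantified 24 h post-dosing by RT-PCR with capillary electrophoresis, fitted bidirectionally to DMSO baseline.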

[6] = target: Nuclear respiratory factor 1 (Homo sapiens) (UniProt Q16656); assay: ATG_NRF1_CIS: Attagene CIS-FACTORIAL HepG2 Assay for human Nuclear Respiratory Factor 1 (NRF1) Orphan Gene (AID 2282987); conditions: HepG2 NRF1 cis-element reporter, Attagene multiplex; actives raise or lower the signal
Method in brief: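 Using DMSO as baseline, gain- or loss-of-signal was fitted for reporter mRNA levels in HepG2 cells transiently transfected with cis-regulated reporter units. Samples were taken 24 h after dosing and read by RT-PCR with capillary electrophoresis.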

[7] = ATG_NFI_CIS: Attagene CIS-FACTORIAL HepG2 Assay for human Nuclear Factor I (NFI) (AID 2282989); conditions: HepG2 cis-regulatory reporter, NFI response element transcription; actives raise or lower the signal
Method in brief: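 Reporter transcription driven by endogenous transcription factors in HepG2 cells; 24 h treatment. Quantitation by labelled RT-PCR fragments on capillary electrophoresis, gain- or loss-of-signal relative to DMSO.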

[8] = target: Myc proto-oncogene protein (Homo sapiens) (UniProt P01106); assay: ATG_Myc_CIS: Attagene CIS-FACTORIAL HepG2 Assay for human Myelocytomatosis (Myc) Proto-Oncogene Transcription Factor (AID 2282990); conditions: HepG2, Attagene cis-reporter transcription factor activity; actives raise or lower the signal
Method in brief: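 After 24 h chemical treatment of HepG2 cells carrying multiplexed cis-regulated reporter constructs, reporter transcripts quantified by RT-PCR and capillary electrophoresis of fluorescent fragments. Gain or loss fitted against DMSO baseline.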

[9] = ATG_NF_kB_CIS: Attagene CIS-FACTORIAL HepG2 Assay for human Nuclear Factor Kappa B (NF-kB) (AID 2282991); conditions: HepG2 Attagene cis-factorial NF-kB reporter mRNA; actives raise or lower the signal
Method in brief: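 Endpoint from a 52-component multiplexed HepG2 reporter panel: cis-regulated transcription units transiently transfected, 24 h dosing, reporter mRNA quantified by RT-PCR and capillary electrophoresis, scored as increase or decrease against DMSO.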

[10] = ATG_NRF2_ARE_CIS: Attagene CIS-FACTORIAL HepG2 Assay for human Nuclear Factor Erythroid 2 Related Factor 2 (NFR2) response to Antioxidant Response Elements (ARE) (AID 2282992); conditions: HepG2 Attagene ARE/NRF2 reporter, transcription factor activity; actives raise or lower the signal;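 for AC50: reporter mRNA level measured by RT-PCR and capillary electrophoresis fluorescence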
Method in brief: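 Multiplexed reporter mRNA profiling in HepG2 after a 24 h chemical exposure. Curves fitted in both directions relative to DMSO negative control.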

[11] = ATG_Oct_MLP_CIS: Attagene CIS-FACTORIAL HepG2 Assay for human Octamer-Binding Transcription Factor (Oct) (AID 2282993); conditions: HepG2 Attagene cis-factorial Oct reporter, mRNA; actives raise or lower the signal
Method in brief: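 Transfected HepG2 cells, 24 h treatment. Reporter mRNA quantified by RT-PCR–capillary electrophoresis; bidirectional fitting against DMSO.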

[12] = target: Cellular tumor antigen p53 (Homo sapiens) (UniProt P04637); assay: ATG_p53_CIS: Attagene CIS-FACTORIAL HepG2 Assay for human p53 Transcription Factor (AID 2282994); conditions: HepG2 p53 cis-element reporter, Attagene mRNA; actives raise or lower the signal
Method in brief: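 Multiplexed reporter mRNA assay in human HepG2 liver cells; cis-regulated units report endogenous factor activity. Values come from bidirectional curve fitting against DMSO negative control after 24 h treatment.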

[13] = target: human Peroxisome Proliferator-activated Receptor alpha (PPARa), PPARA (gene 5465) (UniProt Q07869); assay: ATG_PPARa_TRANS: Attagene TRANS-FACTORIAL HepG2 Assay for human Peroxisome Proliferator-activated Receptor alpha (PPARa) (AID 2283001; active = hit-call score of the fitted dose curve at least 0.9, where 1 is the maximum;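 for AC50: potency for gain of reporter signal over DMSO so agonist or activator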)
Method in brief: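 Reporter transcripts from GAL4-UAS units in transfected HepG2 were quantified 24 h after dosing. Detection used reverse transcription, PCR, fluorescent primer extension and capillary electrophoresis, with DMSO as baseline.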

[14] = target: Hepatocyte nuclear factor 4-alpha (Homo sapiens) (UniProt P41235); assay: ATG_HNF4a_TRANS: Attagene TRANS-FACTORIAL HepG2 Assay for human Hepatocyte Nuclear Factor 4 alpha (HNF4a) (AID 2282982; active = hit-call score of the fitted dose curve at least 0.9, where 1 is the maximum); conditions: HepG2 HNF4a transactivation reporter, mRNA readout
Method in brief: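 Transfected HepG2 reporter cells are dosed for 24 h; reporter RNA is reverse-transcribed, amplified, fluorescently labelled and HpaI-digested before CE sizing. Positive-direction fit against DMSO.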

[15] = target: Nuclear receptor subfamily 4 group A member 2 (Homo sapiens) (UniProt P43354); assay: ATG_NURR1_TRANS: Attagene TRANS-FACTORIAL HepG2 Assay for human Nuclear Receptor Related Protein 1 (NURR1) (AID 2282985; active = hit-call score of the fitted dose curve at least 0.9, where 1 is the maximum); conditions: HepG2 Attagene TRANS reporter, mRNA readout
Method in brief: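 Cells: HepG2, transiently transfected. Exposure: 24 h. Detection: fluorescence of labelled RT-PCR products separated by capillary electrophoresis; upward fit versus DMSO.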

[16] = BSK_3C_TissueFactor: BioMAP Diversity Plus: 3C Assay for Tissue Factor Biomarker Activity (AID 2282997); conditions: BioMAP 3C HUVEC, tissue factor biomarker readout; actives raise or lower the signal
Method in brief: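 Endothelial monolayers (human umbilical vein, primary) are dosed, incubated 24 h, and assayed for Tissue Factor by ELISA; DMSO serves as negative control for bidirectional fitting.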

[17] = BSK_3C_uPAR: BioMAP Diversity Plus: 3C Assay for Urokinase-type plasminogen activator receptor (uPAR) Biomarker Activity (AID 2282998); conditions: BioMAP 3C HUVEC, uPAR biomarker ELISA; actives raise or lower the signal
Method in brief: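 Readout: ELISA for surface uPAR. System: human umbilical vein endothelial primary cells, 24 h after chemical exposure. Analysis: bidirectional fit, DMSO baseline.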

[18] = BSK_3C_VCAM1: BioMAP Diversity Plus: 3C Assay for Vascular cell adhesion molecule 1 (VCAM1) Biomarker Activity (AID 2282999); conditions: BioMAP 3C HUVEC, VCAM1 ELISA, cytokine-stimulated; actives raise or lower the signal
Method in brief: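 Endothelial cells from human umbilical vein are treated with test chemical. At 24 h, VCAM-1 is measured by ELISA, and responses in either direction are fitted relative to DMSO.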

Measured: AC50

Chain of Oxysterols receptor LXR-beta (Homo sapiens) (P55055 whole entry, looked up, the tested form may be a part): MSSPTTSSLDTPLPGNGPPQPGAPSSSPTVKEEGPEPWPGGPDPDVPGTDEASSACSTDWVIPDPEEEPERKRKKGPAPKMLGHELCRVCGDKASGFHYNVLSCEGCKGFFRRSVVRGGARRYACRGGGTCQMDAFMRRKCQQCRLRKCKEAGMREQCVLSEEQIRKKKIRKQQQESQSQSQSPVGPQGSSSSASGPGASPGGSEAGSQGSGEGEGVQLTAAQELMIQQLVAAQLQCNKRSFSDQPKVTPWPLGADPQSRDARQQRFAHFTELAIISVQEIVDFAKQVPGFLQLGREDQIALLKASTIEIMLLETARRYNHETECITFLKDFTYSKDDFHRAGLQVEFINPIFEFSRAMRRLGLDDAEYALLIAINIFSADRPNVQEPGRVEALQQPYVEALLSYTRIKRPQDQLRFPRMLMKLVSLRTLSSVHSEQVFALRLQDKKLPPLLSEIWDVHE
Chain of Nuclear receptor subfamily 4 group A member 2 (Homo sapiens) (P43354 whole entry, looked up): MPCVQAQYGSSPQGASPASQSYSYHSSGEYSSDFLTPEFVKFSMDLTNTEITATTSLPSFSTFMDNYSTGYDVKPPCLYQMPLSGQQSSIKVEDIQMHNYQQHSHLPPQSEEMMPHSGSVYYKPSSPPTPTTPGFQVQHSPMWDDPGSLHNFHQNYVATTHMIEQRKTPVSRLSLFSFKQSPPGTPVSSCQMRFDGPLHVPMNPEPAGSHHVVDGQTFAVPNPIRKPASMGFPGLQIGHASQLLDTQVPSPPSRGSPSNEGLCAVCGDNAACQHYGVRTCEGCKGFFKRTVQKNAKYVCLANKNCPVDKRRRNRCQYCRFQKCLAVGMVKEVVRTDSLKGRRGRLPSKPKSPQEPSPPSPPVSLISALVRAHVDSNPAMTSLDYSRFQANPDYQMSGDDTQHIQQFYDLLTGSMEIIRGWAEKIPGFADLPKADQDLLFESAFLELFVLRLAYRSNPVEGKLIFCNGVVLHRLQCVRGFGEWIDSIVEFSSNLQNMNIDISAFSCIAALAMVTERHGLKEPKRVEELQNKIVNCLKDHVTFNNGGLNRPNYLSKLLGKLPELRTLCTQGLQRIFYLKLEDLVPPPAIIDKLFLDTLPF
Chain of Oxysterols receptor LXR-alpha (Homo sapiens) (Q13133 whole entry, looked up, the tested form may be a part): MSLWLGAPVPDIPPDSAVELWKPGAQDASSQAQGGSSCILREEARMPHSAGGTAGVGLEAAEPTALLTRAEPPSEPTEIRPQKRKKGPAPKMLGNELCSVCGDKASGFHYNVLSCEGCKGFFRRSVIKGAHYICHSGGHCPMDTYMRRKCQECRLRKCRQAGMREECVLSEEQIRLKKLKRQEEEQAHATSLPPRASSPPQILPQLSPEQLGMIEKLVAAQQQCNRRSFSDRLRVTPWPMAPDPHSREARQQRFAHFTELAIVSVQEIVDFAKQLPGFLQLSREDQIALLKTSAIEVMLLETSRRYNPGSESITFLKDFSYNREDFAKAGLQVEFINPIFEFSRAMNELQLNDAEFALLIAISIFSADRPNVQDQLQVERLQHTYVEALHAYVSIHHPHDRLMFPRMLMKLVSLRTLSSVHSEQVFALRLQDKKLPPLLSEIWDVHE
Chain of Hepatocyte nuclear factor 4-alpha (Homo sapiens) (P41235 whole entry, looked up): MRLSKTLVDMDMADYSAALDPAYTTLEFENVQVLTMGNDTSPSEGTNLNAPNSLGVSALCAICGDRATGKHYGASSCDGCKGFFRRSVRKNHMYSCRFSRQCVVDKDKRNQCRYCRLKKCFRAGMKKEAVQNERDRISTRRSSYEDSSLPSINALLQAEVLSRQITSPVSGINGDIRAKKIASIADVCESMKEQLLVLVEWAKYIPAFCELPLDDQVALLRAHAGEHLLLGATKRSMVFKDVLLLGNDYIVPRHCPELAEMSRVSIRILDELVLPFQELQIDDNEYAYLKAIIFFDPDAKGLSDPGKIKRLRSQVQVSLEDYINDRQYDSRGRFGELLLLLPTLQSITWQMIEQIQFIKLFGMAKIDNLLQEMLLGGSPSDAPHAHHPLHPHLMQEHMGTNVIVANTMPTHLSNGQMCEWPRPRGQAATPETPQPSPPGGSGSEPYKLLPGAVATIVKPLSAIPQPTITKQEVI
Chain of Myc proto-oncogene protein (Homo sapiens) (P01106 whole entry, looked up, the tested form may be a part): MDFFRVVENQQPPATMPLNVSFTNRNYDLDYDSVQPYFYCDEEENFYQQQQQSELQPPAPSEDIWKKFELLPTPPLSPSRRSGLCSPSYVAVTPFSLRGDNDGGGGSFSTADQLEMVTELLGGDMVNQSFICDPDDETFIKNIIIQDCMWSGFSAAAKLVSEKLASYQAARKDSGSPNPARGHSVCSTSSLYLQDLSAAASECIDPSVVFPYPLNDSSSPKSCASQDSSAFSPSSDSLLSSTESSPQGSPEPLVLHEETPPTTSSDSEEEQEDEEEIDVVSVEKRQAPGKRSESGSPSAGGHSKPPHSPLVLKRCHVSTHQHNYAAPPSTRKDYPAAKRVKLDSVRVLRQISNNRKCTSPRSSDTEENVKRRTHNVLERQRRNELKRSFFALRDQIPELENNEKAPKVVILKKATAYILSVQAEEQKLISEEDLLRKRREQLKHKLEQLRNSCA
Chain of Transcriptional activator Myb (Homo sapiens) (P10242 whole entry, looked up): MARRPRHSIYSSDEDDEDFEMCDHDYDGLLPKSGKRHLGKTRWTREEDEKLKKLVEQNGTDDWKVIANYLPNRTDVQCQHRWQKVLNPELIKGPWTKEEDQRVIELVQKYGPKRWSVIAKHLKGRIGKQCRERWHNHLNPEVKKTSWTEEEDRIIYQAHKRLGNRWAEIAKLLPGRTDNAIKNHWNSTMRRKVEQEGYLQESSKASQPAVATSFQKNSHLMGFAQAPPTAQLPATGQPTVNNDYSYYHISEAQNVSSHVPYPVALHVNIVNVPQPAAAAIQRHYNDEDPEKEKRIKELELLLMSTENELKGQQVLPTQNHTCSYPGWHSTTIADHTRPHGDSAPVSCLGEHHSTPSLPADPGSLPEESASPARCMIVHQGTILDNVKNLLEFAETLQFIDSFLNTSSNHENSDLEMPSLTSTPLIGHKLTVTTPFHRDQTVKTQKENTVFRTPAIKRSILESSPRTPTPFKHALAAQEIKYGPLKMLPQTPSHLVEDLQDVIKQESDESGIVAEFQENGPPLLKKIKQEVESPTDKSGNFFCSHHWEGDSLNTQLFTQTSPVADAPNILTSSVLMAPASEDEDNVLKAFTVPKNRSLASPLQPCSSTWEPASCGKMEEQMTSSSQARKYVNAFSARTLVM
Chain of human Peroxisome Proliferator-activated Receptor alpha (PPARa), PPARA (gene 5465) (Q07869 whole entry, looked up, the tested form may be a part): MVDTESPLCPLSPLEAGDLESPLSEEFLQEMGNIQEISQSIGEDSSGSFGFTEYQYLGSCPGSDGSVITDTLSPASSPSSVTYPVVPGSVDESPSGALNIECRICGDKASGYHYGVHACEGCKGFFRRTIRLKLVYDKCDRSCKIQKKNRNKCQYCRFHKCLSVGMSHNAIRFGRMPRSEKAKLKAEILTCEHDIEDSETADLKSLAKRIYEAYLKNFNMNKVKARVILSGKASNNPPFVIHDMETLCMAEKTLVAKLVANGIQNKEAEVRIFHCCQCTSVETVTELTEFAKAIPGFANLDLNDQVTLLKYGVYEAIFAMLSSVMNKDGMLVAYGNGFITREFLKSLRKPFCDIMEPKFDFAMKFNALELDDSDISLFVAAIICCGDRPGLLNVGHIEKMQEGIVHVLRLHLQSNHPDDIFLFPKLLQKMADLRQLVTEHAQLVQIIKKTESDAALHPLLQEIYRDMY
Chain of Cellular tumor antigen p53 (Homo sapiens) (P04637 whole entry, looked up): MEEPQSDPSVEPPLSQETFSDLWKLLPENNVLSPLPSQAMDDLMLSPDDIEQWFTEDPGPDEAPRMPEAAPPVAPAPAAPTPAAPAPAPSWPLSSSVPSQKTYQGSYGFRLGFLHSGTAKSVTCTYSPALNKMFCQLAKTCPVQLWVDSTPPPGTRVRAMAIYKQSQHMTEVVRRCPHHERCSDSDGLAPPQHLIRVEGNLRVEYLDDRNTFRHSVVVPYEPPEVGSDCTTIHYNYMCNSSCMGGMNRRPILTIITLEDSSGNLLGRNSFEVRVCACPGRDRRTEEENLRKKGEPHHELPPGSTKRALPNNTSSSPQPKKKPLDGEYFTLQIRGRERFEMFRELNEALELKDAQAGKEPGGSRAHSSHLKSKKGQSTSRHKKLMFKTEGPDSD
Chain of Nuclear respiratory factor 1 (Homo sapiens) (Q16656 whole entry, looked up): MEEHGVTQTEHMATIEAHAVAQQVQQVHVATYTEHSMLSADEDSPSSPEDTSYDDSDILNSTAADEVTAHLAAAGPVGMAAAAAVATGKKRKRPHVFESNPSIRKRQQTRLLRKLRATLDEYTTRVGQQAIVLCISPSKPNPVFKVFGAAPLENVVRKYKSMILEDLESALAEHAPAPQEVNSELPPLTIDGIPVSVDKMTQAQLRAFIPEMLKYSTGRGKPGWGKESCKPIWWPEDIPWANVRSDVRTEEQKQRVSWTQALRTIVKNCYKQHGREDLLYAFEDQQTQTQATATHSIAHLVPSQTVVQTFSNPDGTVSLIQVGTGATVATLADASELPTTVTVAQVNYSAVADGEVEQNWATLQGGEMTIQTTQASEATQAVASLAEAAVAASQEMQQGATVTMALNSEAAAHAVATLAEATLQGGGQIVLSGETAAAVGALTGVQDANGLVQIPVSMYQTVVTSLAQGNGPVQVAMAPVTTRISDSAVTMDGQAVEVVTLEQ

CC1CNCC(C)O1 (stereo not given)
not listed: [14] | [15] | [16] | [17] | [18]
inactive: all other assays above

Cc1cc(C(=C2C=CC(=Nc3ccc(S(=O)(=O)O)cc3)C=C2)c2ccc(Nc3ccc(S(=O)(=O)O)cc3)cc2)cc(S(=O)(=O)O)c1N
not listed: [15] | [16] | [17] | [18]
inactive: all other assays above

Oc1cccc2c(O)cccc12
active: [10] 8.25 µM
not listed: [3] | [14] | [16] | [17] | [18]
inactive: all other assays above

CCc1cccc(CC)c1NC(=O)C(=O)O
not listed: [14] | [15] | [16] | [17] | [18]
inactive: all other assays above

c1cnc2c(c1)ccc1cccnc12
active: [6] 4.62 µM and 6.45 µM | [9] 100 µM | [10] 3.04 µM | [11] 155 µM | [12] 6.68 µM and 6 µM | [13] 28.6 µM
inactive: [1] | [2] | [14] | [3] | [15] | [5] | [7] | [8] | [9] | [10] | [11] | [13]

O=C1NS(=O)(=O)c2ccccc21
not listed: [3] | [9] | [10] | [12]
inactive: all other assays above

FC(F)(F)C(F)(F)C(F)(F)Br
not listed: [3] | [13] | [16] | [17] | [18]
inactive: all other assays above

NS(=O)(=O)O
not listed: [3] | [9] | [14] | [16] | [17] | [18]
inactive: all other assays above
